# Compound activity (PubChem BioAssay)
# GALC G270D up = A Novel Cell-Based Assay to Identify Small Molecules for B -Galactocerebrosidase; P54803; 145M-Twi-hGALC-G270D cells (Twitcher mouse brain line with human GALC G270D), HMU-beta-Gal fluorescence, 48 h; Potency, µM (top dose mostly 57.5 µM), most hits filed as activators; 45,000 compounds, 0.1% hits; note: potency is the fitted concentration of half-maximal effect; 0% is about no effect; nearly all actives have a fitted effect of over 65% in size
#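 Live 145M-Twi cells (Twitcher mouse brain-derived, GALC-null) stably expressing human GALC-G270D, with a wild-type GALC line, were compound-treated. Residual GALC activity was then read as fluorescence from 0.1 mM final HMU-β-gal at pH 5.2; higher signal means activation.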
# B2AR arrestin ag = qHTS assay of beta-arrestin-biased ligands of beta2-adrenergic receptor: NCGC Sytravon Library Screen; Beta-2 adrenergic receptor (Homo sapiens), P07550; HTLA Tango cells, beta-arrestin recruitment, luciferase luminescence, 18 h; Potency, µM (highest dose often 46.1 µM), most hits filed as activators; 44,000 tested, under 10 active;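 note: potency is the fitted concentration of half-maximal effect; 0% = DMSO and full agonism = EC100 isoproterenol or metaproterenol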
#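 Ligand-induced beta-arrestin recruitment to recombinant beta2-AR is measured via a tTA-driven luciferase reporter in Tango cells after 18 hr compound exposure at 37 degrees C. Concentrations span up to 46 microM.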
# GALK inh = qHTS Assay for Inhibitors of Human Galactokinase (GALK): NCGC Sytravon Library Screen; Potency, µM (top dose mostly 57.5 µM), without a hit: top-dose activity, negative = inhibition, hits mostly inhibitors; recombinant GALK, Kinase-Glo ATP luminescence, 1 h; 44,000 tested, under 10 active;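 note: plate controls were full GALK reaction for no effect and reaction lacking GALK for full effect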
#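 Reactions with and without enzyme served as controls. GALK at 5 nM phosphorylates 100 uM galactose using 35 uM ATP (HEPES pH 8.0, Mg2+) for 1 h at RT, with luminescence read 10 min after adding Kinase-Glo Plus.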
# PTAP-TSG101 blk = qHTS Validation Assay for Inhibitors of HIV-1 Budding by Blocking the Interaction of PTAP/TSG101: Sytravon Library Screen. AID 1347069, 2019. Tumor susceptibility gene 101 protein (Homo sapiens), Q99816. Fluorescence polarization, FITC-PTAP peptide/Tsg101, 20 min. Potency, µM (titrated, usually from 115 µM), most hits filed as inhibitors. 44,000 tested, under 10 active; note: potency is the fitted concentration of half-maximal effect; 0% is about no effect
#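 Read-out is FITC fluorescence polarization. Compounds were added to Tsg101 binding domain (10 uM final), then FITC-PTAP peptide (50 nM final), 20 min at r.t. Total S+P intensity flags fluorescent compounds.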
# GPR32 ag = qHTS for Agonists of Human Resolvin D1 Receptor DRV1; Probable G-protein coupled receptor 32 (Homo sapiens), O75388; CHO-K1 GPR32 beta-arrestin PathHunter luminescence, 90 min; zero percent set by DMSO-only wells; activation, % at 76.9 µM; 48,000 compounds, 2.5% hits; AID 1346428, 2018;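 active = activation of at least 60% and not above a set upper limit, about 1 call in 100 departs from these limits; inconclusive = activation of 40% to 60%, or above that upper limit; inactive = activation under 40%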; note: 0% is about no effect
# Target sequence (O75388 whole entry, looked up): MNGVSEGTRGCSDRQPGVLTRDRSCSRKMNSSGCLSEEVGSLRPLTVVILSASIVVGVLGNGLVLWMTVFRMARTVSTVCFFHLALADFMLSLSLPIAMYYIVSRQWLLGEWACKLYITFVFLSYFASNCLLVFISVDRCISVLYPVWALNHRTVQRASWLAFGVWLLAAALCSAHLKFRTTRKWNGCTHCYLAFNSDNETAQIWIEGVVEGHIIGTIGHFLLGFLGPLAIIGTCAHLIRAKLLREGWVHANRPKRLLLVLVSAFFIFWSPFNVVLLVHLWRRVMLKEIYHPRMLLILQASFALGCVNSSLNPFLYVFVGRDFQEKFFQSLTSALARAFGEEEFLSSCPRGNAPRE
#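 CHO-K1 cells stably expressing ProLink-tagged GPR32 and Enzyme Activator-tagged beta-arrestin were seeded at 2,500 cells/well overnight, exposed to compounds for 90 min at 37 °C, then read by beta-Gal complementation chemiluminescence after 1 h detection reagent.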
# An asterisk follows results filed as active; i = inactive; ? = inconclusive; . = not tested or not shown. An excerpt weighted towards active compounds, which were near 2.6% of everything screened. Unless noted, calls come from the whole dose curve; as a rule, active = well fitted curve in the direction sought with a large enough effect; inconclusive = small, poorly fitted or top-dose-only effect, or another doubt; inactive = no such curve, though single readings can be large; an effect the other way counts as inactive or inconclusive.
SMILES,GALC G270D up,B2AR arrestin ag,GALK inh,PTAP-TSG101 blk,GPR32 ag
CCCCOc1ccc(C2=NC(c3ccncc3)=Nc3ccc(OCC)cc3N2)cc1,i,i,-7%,i,-11
Cc1ccc(C2C=C(c3ccccc3)Nc3nc(NS(=O)(=O)c4ccccc4)nn32)cc1 (stereo unspecified),i,i,3%,?,?
COc1cc(Nc2ncc3c(n2)CCN(Cc2cc(F)cc(F)c2)C3)cc(OC)c1,i,i,-1%,i,-6
Cc1ccccc1C(=O)N1CC/C(=N\OS(=O)(=O)O)c2ccc(Cl)cc21,i,.,.,.,-35
Cc1ccc(C)c(Nc2nn3c(=O)c4cc5c(cc4nc3s2)OCO5)c1,i,i,5%,i,63*
CCc1ccc(N(CC)C(=O)c2ccc3c(=O)n4c(nc3c2)CCCCC4)cc1,i,i,-10%,i,-8
COc1ccc(-n2c(=O)c3ccc(C(=O)NCc4ccc(C)cc4)cc3n(CC(=O)Nc3ccc(C)cc3)c2=O)cc1,i,i,-1%,i,-3
CCOc1ccc(CC(=O)NCCc2sc(-c3cccc(F)c3)nc2C)cc1,i,i,1%,i,69*
CCOc1ccc(/C=C/c2nc3ccccc3n2S(=O)(=O)c2cccc(Cl)c2)cc1,i,i,23%,i,70*
CCCC(CCC)(C(=O)OCC)C(=O)OCC,i,.,.,.,-2
CCc1ccccc1NC(=O)C1CCN(C2=NS(=O)(=O)C(c3ccc(C)c(C)c3)=C2C)CC1,i,i,-1%,i,89*
O=C(COc1ccc(Cl)cc1)NCCc1csc(-c2cccc(F)c2)n1,i,i,1%,i,77*
Nc1cc(C(F)(F)F)ccc1S,i,.,.,.,31
Cc1cccc(CCNC(=O)c2cc3ccccn3n2)c1,.,i,2%,i,101*
COc1ccc(-c2ccc3c(N)c(C(=O)Nc4cc(F)ccc4C)sc3n2)cc1,16µM*,i,2%,i,-4
CSc1nc2c([nH]c3ccccc32)c(=O)n1-c1ccc(F)cc1,i,i,2%,i,?
Cc1ccc(C)c(Nc2nn3c(=O)c4ccc(C(=O)NCCc5ccccc5)cc4nc3s2)c1,i,i,0%,i,74*
COc1cc(C2c3c(-c4c(C)cc(C)cc4O)n[nH]c3C(=O)N2Cc2ccco2)cc(OC)c1OC (stereo unspecified),i,i,-9%,i,65*
CCCCc1ccc(NS(=O)(=O)c2cc3c4c(c2)CC(=O)N4CCC3)cc1,i,i,3%,i,105*
CCC(C)(C)c1ccc(CC(C)CN2C[C@@H](C)O[C@@H](C)C2)cc1 (stereo partly specified),i,.,.,.,113*
COc1ccc(CNC(=O)CSc2ncc(S(=O)(=O)c3ccc(Br)cc3)c(=O)[nH]2)cc1,i,i,0%,i,-18
CCOC(=O)C1CCCN(C(=O)c2cc3c(=O)n(C)c4ccccc4c3s2)C1 (stereo unspecified),i,i,0%,i,103*
Cc1nc2nncn2c(NCc2ccc(F)cc2)c1C,i,i,6%,i,44
O=C(NCCn1cc(SCc2ccc(F)cc2)c2ccccc21)c1cccs1,i,i,-2%,i,34
Oc1cccc2[nH]ccc12,i,.,.,.,-20
SMILES,GALC G270D up,B2AR arrestin ag,GALK inh,PTAP-TSG101 blk,GPR32 ag
Cc1ccc(CNC(=O)CN2CCN(Cc3ccc(F)cc3)C2=O)cc1,i,i,-7%,i,4
CCc1ccc(NC(=O)Cn2nc3c4ccccc4n(Cc4ccccc4)cc-3c2=O)cc1,i,i,-2%,i,84*
O=C(NCc1ccccc1)C(=O)NCC(c1ccc2c(c1)OCO2)N1CCOCC1 (stereo unspecified),i,i,0%,i,-16
O=C(CCc1ccccc1)NCCc1csc(-c2cccc(F)c2)n1,i,i,-3%,i,85*
O=C(COc1ccc(F)cc1)OCc1cc(=O)n2nc(C3CC3)sc2n1,i,i,1%,i,97*
COc1ccc(Nc2c3c(nc4ccc(NC(=O)c5cc(Cl)ccc5OC)cc24)CCCC3)cc1OC,i,i,5%,i,61*
Cc1ccc(C(CC(=O)NCC2(c3ccccc3)CCCC2)c2ccccc2)c(O)c1 (stereo unspecified),.,i,8%,i,63*
Cc1nc(-c2ccc(F)cc2)sc1CCNC(=O)Cc1ccc(F)cc1,i,i,1%,i,?
COc1ccc(-c2nc(C)c(CCNC(=O)C(=O)Nc3c(C)cccc3C)s2)cc1OC,i,i,-1%,i,70*
COc1ccc2cc1Oc1cc3c(cc1OC)CC[N+](C)(C)[C@H]3Cc1ccc(cc1)Oc1c(OC)c(OC)cc3c1[C@@H](C2)[N+](C)(C)CC3,i,.,.,.,22
COc1ccc(CC2C(=O)Nc3ccc(Br)cc32)cc1OC (stereo unspecified),i,i,5%,i,-18
COc1ccc(CCNc2ncnc3onc(C)c23)c(OC)c1,i,i,-2%,i,75*
CCc1ccc(NC(=O)C2CCCN(S(=O)(=O)c3cccc4nonc34)C2)cc1 (stereo unspecified),i,i,1%,i,89*
Cc1cccc(N(C)C(=O)CCNS(=O)(=O)c2ccc3c(c2)CCN3C(=O)C2CC2)c1,i,i,-5%,i,71*
CCCCCn1c(=O)[nH]c2cc(C(=O)N3CCN(c4cccc(OC)c4)CC3)ccc2c1=O,i,i,4%,i,36
COc1ccc(N2CCN(C(=O)c3oc4ccccc4c3NC(=O)c3ccccc3OC)CC2)cc1,?,i,3%,i,-5
COc1cccc(CNC(=O)Cn2nc(-c3ccc(Cl)cc3)ccc2=O)c1,i,i,-1%,i,76*
Cc1ccccc1CSc1cn(CCNC(=O)c2cccs2)c2ccccc12,i,i,-2%,i,25
Cc1ccccc1C(=O)Nc1ccc(C(=O)N2CCCC(O)c3cc(Cl)ccc32)c(C)c1 (stereo unspecified),i,.,.,.,-2
O=C(Nc1cccc2c(=O)cc(-c3nn[nH]n3)oc12)c1ccc(OCCCCc2ccccc2)cc1,i,.,.,.,94*
Cc1sccc1Br,i,.,.,.,-7
